# Results: PubChem BioAssay (NCATS)
# Inconclusive results are not listed. Entries that show only a call come without a potency. Activity calls are given as the source filed them. The call rests on the fitted dose curve; in most records, active means well fitted inhibition curve with a large enough effect; inconclusive means small, poorly fitted or top-dose-only effect; inactive means flat fitted curve, though single readings scatter.
# Target: Glutathione peroxidase 1 (Homo sapiens) (UniProt P07203)
# Test: Primary qHTS Assay for Inhibitors of Recombinant Selenoprotein Glutathione Peroxidase 1 (GPX1) (AID 1845191)
# Details: recombinant GPX1, GR-coupled NADPH fluorescence, 15 min; series mostly up to 48.8 µM
# Summary of the method: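 10 nM GPX1 + cpd, 30 min RT; start w/ 1 mM GSH, 0.5 mM cumene hydroperoxide, 0.5 mM NADPH, 100 nM GR, 0.01% BSA; buffer 50 mM Tris-HCl pH 7.5, 2 mM EDTA, 150 mM NaCl; Fl 340/450, 0 & 15 min.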
# Further: nearly all actives have a fitted effect of over 65% in size.
# Potency means the concentration at half of the fitted maximal effect.
# Sequence of Glutathione peroxidase 1 (Homo sapiens) (P07203 whole entry, looked up): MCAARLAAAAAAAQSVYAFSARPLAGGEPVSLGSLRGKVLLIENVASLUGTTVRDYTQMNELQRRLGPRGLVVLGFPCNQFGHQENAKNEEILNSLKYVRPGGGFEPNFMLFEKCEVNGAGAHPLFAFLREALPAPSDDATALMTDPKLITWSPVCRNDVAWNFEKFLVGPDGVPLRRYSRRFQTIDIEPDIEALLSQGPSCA
row,Structure (SMILES),Potency
1,COC(=O)C1=CO[C@@H](O)[C@@H]2C(CO)=CC[C@H]12,inactive
2,NC(N)=NCCCCN=C(N)N,inactive
3,C[N+](C)(C)CCO,inactive
4,Cn1cnc2c(NCc3ccccc3)nc(NCCO)nc21,inactive
5,C[N+]1(C)CCC(OC(=O)C(O)(c2ccccc2)C2CCCC2)C1 (stereo not drawn),inactive
6,C[C@]12CCC(=O)C=C1CC[C@@H]1[C@@H]2[C@@H](O)C[C@@]2(C)[C@H]1CC[C@]2(O)C(=O)COC(=O)CCC(=O)O,inactive
7,CCCCCC(=O)O[C@]1(C(C)=O)CC[C@H]2[C@@H]3CCC4=CC(=O)CC[C@]4(C)[C@H]3CC[C@@]21C,inactive
8,Oc1ccc(CCNCCCCCCNCCc2ccccc2)cc1O,inactive
9,O=C(O)/C=C(\CC(=O)O)C(=O)O,inactive
10,Clc1ccc2c(c1)N=C(N1CCNCC1)c1ccccc1N2,inactive
11,CCOC(=O)Cn1cccc1-c1nc(-c2ccc(OC)cc2)c(-c2ccc(OC)cc2)s1,inactive
12,CCN(CC)CCNC(=O)c1ccc(NS(C)(=O)=O)cc1,inactive
13,C[C@@H](O[C@H]1OCCN(Cc2n[nH]c(=O)[nH]2)[C@H]1c1ccc(F)cc1)c1cc(C(F)(F)F)cc(C(F)(F)F)c1,inactive
14,CC(Oc1c(Cl)cccc1Cl)C1=NCCN1 (stereo not drawn),inactive
15,CC1(C)O[C@@H]2C[C@H]3[C@@H]4CCC5=CC(=O)C=C[C@]5(C)[C@@]4(F)[C@@H](O)C[C@]3(C)[C@]2(C(=O)CO)O1,inactive
16,CC[C@@H]([C@H](C)O)n1ncn(-c2ccc(N3CCN(c4ccc(OC[C@@H]5CO[C@@](Cn6cncn6)(c6ccc(F)cc6F)C5)cc4)CC3)cc2)c1=O,inactive
17,Nc1ncnc2n[nH]c(Nc3ccc(F)cc3)c12,inactive
18,O=C1NC(=O)/C(=C/c2ccc3c(c2)OC(F)(F)O3)S1,inactive
19,CO/N=C(/C(=O)N[C@@H]1C(=O)N2C(C(=O)[O-])=C(C[n+]3ccn4ncccc43)CS[C@H]12)c1nsc(N)n1,20.2 µM (active)
20,C[N+](C)(CCOc1ccccc1)Cc1cccs1,inactive
21,O=C(C1CCCCC1)N1CC(=O)N2CCCc3ccccc3C2C1 (stereo not drawn),inactive
22,CC(=O)OCC(=O)[C@@]1(O)[C@H](OC(C)=O)C[C@H]2[C@@H]3CCC4=CC(=O)C=C[C@]4(C)[C@@]3(F)[C@@H](O)C[C@@]21C,inactive
23,CCCCC/C=C\C/C=C\CCCCCCCC(=O)NC(C)c1ccccc1 (stereo not drawn),inactive
24,CN1CCCN(C(c2ccccc2)c2ccc(Cl)cc2)CC1 (stereo not drawn),inactive
25,Cc1nn(-c2ccccc2)c(C)c1/C=N/N1CCN(Cc2ccccc2)CC1,inactive
26,CCN(CC)CC(=O)OCC(=O)[C@@]1(O)CC[C@H]2[C@@H]3CCC4=CC(=O)CC[C@]4(C)[C@H]3[C@@H](O)C[C@@]21C,inactive
27,CCCC(=O)O[C@]1(C(=O)CCl)[C@@H](C)C[C@H]2[C@@H]3CCC4=CC(=O)C=C[C@]4(C)[C@@]3(F)C(=O)C[C@@]21C,inactive
28,C[N+]1(CC2COC(c3ccccc3)(c3ccccc3)O2)CCCCC1 (stereo not drawn),inactive
29,CC(C)=CCC/C(C)=C/CC/C(C)=C/C(=O)OCC(=O)[C@@]1(O)CC[C@H]2[C@@H]3CCC4=CC(=O)C=C[C@]4(C)[C@H]3[C@@H](O)C[C@@]21C,inactive

# Target: Phospholipid hydroperoxide glutathione peroxidase GPX4 (Homo sapiens) (UniProt P36969)
# Test: Primary qHTS Assay for Inhibitors of Recombinant Selenoprotein Glutathione Peroxidase 4 (GPX4) (AID 1845192)
# Details: recombinant GPX4, GR-coupled NADPH fluorescence, 15 min; series mostly up to 50 µM
# Summary of the method: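 NADPH consumption, followed by fluorescence at 340/450 nm between 0 and 15 min, reports GPX4 activity via coupled glutathione reductase (100 nM). Enzyme 200 nM was pre-exposed to compound 30 min; 0.5 mM cumene hydroperoxide and 1 mM GSH served as substrates.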
# Sequence of Phospholipid hydroperoxide glutathione peroxidase GPX4 (Homo sapiens) (P36969 whole entry, looked up): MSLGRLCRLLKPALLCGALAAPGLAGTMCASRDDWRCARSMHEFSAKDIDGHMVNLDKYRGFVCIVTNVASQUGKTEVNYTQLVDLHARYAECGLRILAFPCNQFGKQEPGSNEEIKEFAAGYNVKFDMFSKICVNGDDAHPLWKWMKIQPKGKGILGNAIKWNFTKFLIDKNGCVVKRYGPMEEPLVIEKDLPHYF
row,Structure (SMILES),Potency
1,NC(N)=NCCCCN=C(N)N,inactive
2,C[N+](C)(C)CCO,inactive
3,C[C@]12CCC(=O)C=C1CC[C@@H]1[C@@H]2[C@@H](O)C[C@@]2(C)[C@H]1CC[C@]2(O)C(=O)COC(=O)CCC(=O)O,inactive
4,CCCCCC(=O)O[C@]1(C(C)=O)CC[C@H]2[C@@H]3CCC4=CC(=O)CC[C@]4(C)[C@H]3CC[C@@]21C,inactive
5,O=C(O)/C=C(\CC(=O)O)C(=O)O,inactive
6,Clc1ccc2c(c1)N=C(N1CCNCC1)c1ccccc1N2,inactive
7,CCOC(=O)Cn1cccc1-c1nc(-c2ccc(OC)cc2)c(-c2ccc(OC)cc2)s1,inactive
8,CN(C)CCOC(c1ccccc1)c1ccc(Br)cc1 (stereo not drawn),inactive
9,CC1(C)O[C@@H]2C[C@H]3[C@@H]4CCC5=CC(=O)C=C[C@]5(C)[C@@]4(F)[C@@H](O)C[C@]3(C)[C@]2(C(=O)CO)O1,inactive
10,CC[C@@H]([C@H](C)O)n1ncn(-c2ccc(N3CCN(c4ccc(OC[C@@H]5CO[C@@](Cn6cncn6)(c6ccc(F)cc6F)C5)cc4)CC3)cc2)c1=O,inactive
11,CC1(C)O[C@@H]2C[C@H]3[C@@H]4C[C@H](F)C5=CC(=O)C=C[C@]5(C)[C@@]4(F)[C@@H](O)C[C@]3(C)[C@]2(C(=O)CO)O1,inactive
12,Nc1ncnc2n[nH]c(Nc3ccc(F)cc3)c12,inactive
13,CCCCCOc1ccc(C2SC(=O)NC2=O)cc1OCC (stereo not drawn),22.4 µM (active)
14,C[N+](C)(CCOc1ccccc1)Cc1cccs1,inactive
15,CCCCC/C=C\C/C=C\CCCCCCCC(=O)NC(C)c1ccccc1 (stereo not drawn),inactive
16,CN1CCCN(C(c2ccccc2)c2ccc(Cl)cc2)CC1 (stereo not drawn),inactive
17,CCCC(=O)O[C@]1(C(=O)CCl)[C@@H](C)C[C@H]2[C@@H]3CCC4=CC(=O)C=C[C@]4(C)[C@@]3(F)C(=O)C[C@@]21C,inactive
18,C[N+]1(CC2COC(c3ccccc3)(c3ccccc3)O2)CCCCC1 (stereo not drawn),inactive
19,CC(C)=CCC/C(C)=C/CC/C(C)=C/C(=O)OCC(=O)[C@@]1(O)CC[C@H]2[C@@H]3CCC4=CC(=O)C=C[C@]4(C)[C@H]3[C@@H](O)C[C@@]21C,inactive
